Shiga inhibitor: inhibitors of Shiga toxin in Vero cells | 9.2% of 290,000 active | inhibition, % at 38.7 µM | AID 2315 | Vero cells, Shiga toxin protein synthesis inhibition reporter; in the data active = inhibition mostly above about 28%, no sharp cut-off; inactive = mostly below about 43%
Cycloheximide cs: counter-screen hit for Shiga toxin inhibitors, cycloheximide. max response, %. 12% of 300,000 active. cell reporter, cycloheximide protein synthesis inhibition counterscreen. AID 2314; in the data active = max response mostly above about 13%, no sharp cut-off; inactive = mostly below about 14%; also: read at 38.3 µM for the half of the compounds with a filed dose
AMA1-RON2 inh: inhibitors of Plasmodium falciparum AMA1-RON2 interaction | AlphaScreen AMA1-biotinylated RON2 peptide binding | Potency, µM (doses to about 58.2 µM), actives largely listed as inhibitors | 0.2% of 360,000 active; active = well fitted inhibition curve with a large enough effect; inconclusive = small, poorly fitted or top-dose-only effect; inactive = no such curve, though single readings can be large or run the other way; also: nearly all actives have a fitted effect of over 45% in size
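AMA1 (3D7) with his tag at 25 nM final met compounds first, then biotinylated RON2 peptide at 25 nM; detection used donor plus acceptor beads, 10 µg/mL apiece, read by AlphaScreen after 30 min at room temperature.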
MARV entry inh: inhibitors of Marburg virus binding or cell entry | Marburg virus pseudotyped entry inhibition, cell reporter | Potency, µM (titrated, usually from 37.8 µM), usual class: inhibitors | 1.8% of 300,000 active | AID 540276; calls by dose curve; tested in HEK293 cells
Lassa entry inh: blocks Lassa virus binding to or entry into cells; Lassa virus pseudotype entry inhibition, cell reporter; Potency, µM (doses to about 37.9 µM), usual class: inhibitors; 1.2% of 300,000 active; AID 540256; calls by dose curve; tested in HEK293 cells; also: nearly all actives have a fitted effect of over 50% in size
Each line names hits and unclear results; the compound was inactive in the other large screens. Only a selection was taken, and hits are over-represented in it overall.

O=C(NC1CCCCCC1)C1CCN(c2nc3ccccc3o2)CC1	none (no result: Lassa entry inh)
COc1cn(CC(=O)Nc2ccc(C)cc2)c(CN2CCCCC2)cc1=O	none (no result: Shiga inhibitor, Cycloheximide cs, AMA1-RON2 inh, MARV entry inh)
CC12CCC3c4ccc(OC(=O)N(CCCl)CCCl)cc4CCC3C1CCC2O (stereo not given)	MARV entry inh inconclusive, Lassa entry inh 5.6µM (no result: Shiga inhibitor, Cycloheximide cs)
CCOc1ccc(OCC)c(NC(=O)c2[nH]c(C)c(C(C)=O)c2C)c1	none
O=C(Nc1ncccn1)c1cccc(F)c1	Shiga inhibitor 21, Cycloheximide cs 11 (no result: MARV entry inh, Lassa entry inh)
CCOc1ccccc1NC(=O)c1ccccc1-c1nc(-c2ccccc2)no1	Cycloheximide cs 27, MARV entry inh inconclusive
CCSc1nnc2nc3[nH]c4c(C)cccc4c3nn12	Shiga inhibitor 62, Cycloheximide cs 40, MARV entry inh inconclusive
Cc1ccc(SCC(=O)Nc2cc([N+](=O)[O-])ccc2O)cc1	Shiga inhibitor 55, Cycloheximide cs 28, MARV entry inh inconclusive, Lassa entry inh inconclusive
CCOC(=O)c1sc(NC(=O)CCc2ccccc2)nc1C	none (no result: MARV entry inh, Lassa entry inh)
COc1cccc2[nH]c3c(N4CCCCC4)ncnc3c12	Cycloheximide cs 45
Cc1ccc(NC(=O)N2CCN(C(=O)c3ccco3)CC2)cc1Cl	none
C=CCNC(=O)c1onc(CSc2ccccn2)c1C(=O)NCC=C	none (no result: MARV entry inh, Lassa entry inh)
COc1ccc(S(=O)(=O)Cc2ccc(C(=O)NCCCN3CCc4ccccc4C3)o2)cc1	none (no result: Lassa entry inh)
CCc1cnc2c(c1SC(C(C)=O)C(=O)N(C)C)c(=O)n(C)c(=O)n2C (stereo not given)	none (no result: Shiga inhibitor, Cycloheximide cs, AMA1-RON2 inh, MARV entry inh)
Cc1ccc(Cl)cc1NC(=O)C(=O)N1CCCCC1	none (no result: MARV entry inh, Lassa entry inh)
CC(C)c1ccc(NC(=O)COC(=O)CC2CCCC2)cc1	Lassa entry inh inconclusive (no result: Shiga inhibitor, Cycloheximide cs)
Cc1nn(-c2ccccc2)c(C)c1/C=N\N1CCN(c2ccc(Cl)cc2)CC1	none
Cc1ccc(-c2cc(C(=O)NCc3cccs3)no2)cc1	Cycloheximide cs 9.1
COc1cc2c(C#N)c(N3CCCC3)nc(N)c2c(N)n1	none (no result: MARV entry inh, Lassa entry inh)
COc1ccc(CN2C(=O)C(NC(=O)c3ccc(C)cc3)(C(F)(F)F)N=C2c2ccccc2)cc1 (stereo not given)	none (no result: Shiga inhibitor, Cycloheximide cs, AMA1-RON2 inh)
COc1ccc(/C=C2\N=C(c3ccccc3Cl)NC2=O)cc1	Cycloheximide cs 34 (no result: MARV entry inh, Lassa entry inh)
C=CCNC(=O)/C(C#N)=C/c1c(C)nn(-c2ccccc2)c1Cl	MARV entry inh 7.9µM
O=C(N/N=C\c1ccncc1)c1ccc(Br)s1	Cycloheximide cs 13, MARV entry inh inconclusive
CCCCCCOc1ccc(/C=C/C(=O)N2CCOCC2)cc1OC	none (no result: MARV entry inh, Lassa entry inh)
CCCCN(C)CCNC(=O)CCNC(=O)Cn1ccc2ccccc2c1=O	none
COc1ccc(CN2C(=O)C(CC(=O)NCc3cccc4ccccc34)CC(C(=O)N(C(C)C)C(C)C)=C2C)cc1 (stereo not given)	none (no result: Shiga inhibitor, Cycloheximide cs, MARV entry inh, Lassa entry inh)
COc1ccccc1-c1ccc(SCC(=O)Nc2cc(C)on2)nn1	none
CC(=O)Nc1ccc(SCC(=O)c2cc(C)n(CC(F)(F)F)c2C)cc1	Shiga inhibitor 71, Cycloheximide cs 35, MARV entry inh inconclusive
COc1ccc(C2CC(c3cccs3)=NN2C(=O)c2ccccc2)cc1OC (stereo not given)	none
Oc1[nH]c(N=C2N=c3ccccc3=N2)c2ccccc12	Shiga inhibitor 60, Cycloheximide cs 35, MARV entry inh inconclusive, Lassa entry inh inconclusive
COc1ccc(/C=C2/N=C(SC)NC2=O)cc1OC	Cycloheximide cs 16, Lassa entry inh inconclusive
C=CCNC(=O)/C(C#N)=C/c1ccc(SC)cc1	Shiga inhibitor 81, Cycloheximide cs 52, Lassa entry inh inconclusive
CC(C)(C)N1C(=O)[C@@H]2[C@H]3[C@H](O)[C@H](O)CC(=NOCc4ccccc4)[C@H]3CC[C@H]2C1=O	none (no result: Shiga inhibitor, Cycloheximide cs, AMA1-RON2 inh, Lassa entry inh)
COc1ccc(S(=O)(=O)Oc2ccc3ccccc3c2)cc1	Shiga inhibitor 23, Cycloheximide cs 23, Lassa entry inh inconclusive
O=C(CSc1nc2ccccc2c(=O)n1CCCO)NCc1ccccc1	Lassa entry inh inconclusive
Cc1ccc(C(=O)O/N=C(\N)c2cccnc2)cc1[N+](=O)[O-]	Shiga inhibitor 18.4, Cycloheximide cs 77.7, Lassa entry inh inconclusive
CC(C)c1ccc(CNc2ncccn2)cc1	Shiga inhibitor 42, Cycloheximide cs 39
N/C(=N\OC(=O)c1cccnc1)c1ccc(Cl)cc1Cl	Shiga inhibitor 44, Cycloheximide cs 22, MARV entry inh inconclusive
CCc1nnc(NC(=O)CSc2ccc(-c3nc4ccc(C)cc4[nH]3)cn2)s1	Shiga inhibitor 51, Cycloheximide cs 32, Lassa entry inh inconclusive

Screening results: PubChem, National Center for Advancing Translational Sciences (NCATS)
